Screens as filed in PubChem BioAssay.
CtBP-E1A inh – qHTS Assay for Inhibitors of the CtBP/E1A Interaction; CtBP / adenovirus E1A interaction (AlphaScreen); AlphaScreen GST-E1A/His-CtBP binding, 1536-well; stronger effect = lower value; activity change, % (no concentration beside the values); 340,000 compounds, 0.49% hits; in the data active means activity change below about -65%; inconclusive means mostly about -30% to -63%; further: on the % scale 0 is the no-effect control and ±100 the full control effect
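Protein mix (5X: 125 nM each GST-E1A, His-CtBP) was incubated with pinned compound 2 h at 37 deg C in dark, in 50 mM Tris pH 8.0 buffer with 300 mM NaCl. Glutathione donor and nickel acceptor beads followed; AlphaScreen signal read after 1 h.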
RORgamma inh – qHTS for inhibitors of ROR gamma transcriptional activity; AID 2551, 2010; Drosophila S2 Gal4-RORgamma UAS-luciferase reporter, 20 h; Potency, µM (titrated, usually from 53.6 µM), for the others: at the top dose activity change, negative = inhibition, actives largely listed as inhibitors; 310,000 compounds, 5.4% hits; Nuclear receptor ROR-gamma (Mus musculus), P51450; further: potency means the concentration at half of the fitted maximal effect; on the % scale 0 is the no-effect control and ±100 the full control effect; nearly all actives have a fitted effect of over 60% in size
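Luminescence from a UAS-regulated Photinus luciferase reporter in stably transfected Drosophila Schneider cells is measured; decreased signal marks ROR gamma inhibition. Fusion expression is induced by 700 uM copper sulfate for 20 hr.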
Six1-Eya2 inh – qHTS Assay for Inhibitors of the Six1/Eya2 Interaction; Homeobox protein SIX1 (Homo sapiens) + Protein phosphatase EYA2 (Homo sapiens), …; AlphaScreen GST-Six1/His-Eya2 binding, biochemical; stronger effect = lower value; activity change, % (concentration not given with the values); 360,000 compounds, 0.56% hits; AID 651725, 2012; in the data active means activity change below about -65%; inconclusive means mostly about -30% to -63%; further: on the % scale 0 is the no-effect control and ±100 the full control effect
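AlphaScreen with GST-Six1 and His-Eya2 (5X mix: 250 nM and 500 nM), glutathione donor and nickel acceptor beads; buffer 50 mM Tris pH 8.0, 300 mM NaCl, 1 mM TCEP; 1 h at 37 C in the dark.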
MBNL1-CUG inh – qHTS Assay for Inhibitors of MBNL1-poly(CUG) RNA binding; TR-FRET MBNL1-His/biotin-(CUG)12 binding, 665/545 ratio; AID 2675, 2010; Potency, µM (highest dose often 57.5 µM), inactives show at the highest dose activity change, negative = inhibition, hits mostly inhibitors; 280,000 compounds, 0.036% hits; Muscleblind-like protein 1 (Homo sapiens), Q9NR56; active means well fitted inhibition curve with a large enough effect in the signal ratio, with a control signal flat, not every such curve was filed as active; inconclusive means small, poorly fitted or top-dose-only effect, or effect the other way, or a change in a side signal; inactive means no such curve, though single readings can be large or run the other way; the % refers to the signal ratio; further: potency means the concentration at half of the fitted maximal effect; on the % scale 0 is the no-effect control and ±100 the full control effect
Target sequence (Q9NR56 whole entry, looked up): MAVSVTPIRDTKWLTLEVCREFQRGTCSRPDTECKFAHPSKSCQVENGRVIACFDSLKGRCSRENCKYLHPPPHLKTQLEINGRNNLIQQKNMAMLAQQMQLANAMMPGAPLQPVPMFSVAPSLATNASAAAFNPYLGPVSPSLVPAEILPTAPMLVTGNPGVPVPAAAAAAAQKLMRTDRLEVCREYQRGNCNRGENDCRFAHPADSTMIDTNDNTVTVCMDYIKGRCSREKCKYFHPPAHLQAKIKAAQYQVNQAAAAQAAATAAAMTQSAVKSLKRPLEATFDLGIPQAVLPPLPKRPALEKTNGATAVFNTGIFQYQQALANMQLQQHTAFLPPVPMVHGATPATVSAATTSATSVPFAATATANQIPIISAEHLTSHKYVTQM
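TR-FRET between His-tagged MBNL1 and biotin-(CUG)12 RNA, detected with Tb anti-His antibody (0.055 ng/ul) and streptavidin-XL665 (5 nM), 60 min at room temperature. Compounds titrated 92 nM to 58 uM; 665/545 nm ratio normalized to buffer and complex controls.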
VP16 counter – VP16 counterscreen qHTS for inhibitors of ROR gamma transcriptional activity; Drosophila S2 Gal4-VP16 UAS-luciferase, luminescence, 20 h; Potency, µM (series often up to 53.6 µM), for inactives: at the highest dose activity, negative = inhibition, actives largely listed as inhibitors; 310,000 compounds, 3.5% hits;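 further: Gal4-VP16 expression switched on by copper sulfate through the metallothionein promoter; potency means the concentration at half of the fitted maximal effect; on the % scale 0 is the no-effect control and ±100 the full control effect; nearly all actives have a fitted effect of over 50% in size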
CBFb-RUNX1 inh – qHTS Assay for Compounds Blocking the Interaction Between CBF-beta and RUNX1 for the Treatment of Acute Myeloid Leukemia; Runt-related transcription factor 1 (Homo sapiens) + Core-binding factor subunit beta …; AlphaScreen CBFb-His/RUNX1-biotin binding, biochemical; Potency, µM (highest dose often 59.8 µM), inactives show at the highest dose activity, negative = inhibition, usual class: inhibitors; 230,000 tested, under 10 active; further: % of control where 0% means no effect
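CBF-beta (His) and RUNX1 (biotin), 30 nM each; 20 min preassociation; + compound, 15 min; + beads 50 ng each (Ni, streptavidin), 90 min; RT; AlphaScreen read.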
* hit, by the source's call; u = inconclusive; x = no result given; [ ] = remark or other dose. Hits are enriched below; roughly 5.5% of the tested compounds scored in any of these assays. Unless noted, the call rests on the fitted dose curve; in most records, active means well fitted curve in the direction sought with a large enough effect; inconclusive means small, poorly fitted or top-dose-only effect, or another doubt; inactive means no such curve, though single readings can be large; an effect the other way counts as inactive or inconclusive.

SMILES | CtBP-E1A inh | RORgamma inh | Six1-Eya2 inh | MBNL1-CUG inh | VP16 counter | CBFb-RUNX1 inh
F/C(COc1ccc2c(c1)[nH]c1ccccc12)=C1/CN2CCC1CC2 | x | 13% | x | x | 3% | 17%
CC1OC(OC2C(O)CC(OC3C(O)CC(OC4CCC5(C)C(CCC6C5CCC5(C)C(C7=CC(=O)OC7)C(O)CC65O)C4)OC3C)OC2C)CC(O)C1O (stereo not given) | 1 | x | -1 | x | x | x
CN(Cc1ccccc1)Cc1ccccc1OC(=O)N(C)C | 5 | 1.4µM* | 1 | -1% | -1% | 2%
ClC1=C(Cl)C(Cl)(C2(Cl)C(Cl)=C(Cl)C(Cl)=C2Cl)C(Cl)=C1Cl | x | 8.9µM* | x | x | 7.1µM* | x
Oc1cccc[c]1[Hg][Cl] | x | 1.6µM* | x | x | 3.5µM* | x
CCN(N=O)C(N)=O | x | 17% | x | x | 5% | 6%[21.7 µM]
Cn1c(=O)cc(OCCCC(=O)N2CCC3(CC2)OCCO3)c2ccccc21 | 5 | u | 5 | -1% | 7% | 4%
Cc1cccc(CCNCc2cc3cc(C)cc(C)c3[nH]c2=O)c1 | -1 | -24% | -4 | u | -14% | x
COC(=O)[C@@H]1C[C@H]1[C@@H](NP(=O)(c1ccccc1)c1ccccc1)c1ccccc1 | 0 | 10µM* | 6 | -12% | u | 2%[2.36 µM]
CN1C[C@@H](CS(=O)(=O)N(C)C)C[C@@H]2c3cccc4c3c(cn4C)C[C@H]21 | x | x | x | x | x | -12%
ClC1=C(Cl)C(Cl)=C(Cl)C1=C/C=C/c1ccccc1 | 2 | -12% | -9 | x | -12% | u
C=CC(=O)OCC | x | 4% | x | x | -2% | 3%[21.7 µM]
CCOC(=O)c1cccc(NC2c3ccccc3C(=O)N2Cc2ccco2)c1 (stereo not given) | -1 | u | 2 | 1% | 13µM* | -4%
O=C(COc1ccc(S(=O)(=O)N2CCOCC2)cc1)N1CCN(Cc2ccc3c(c2)OCO3)CC1 | -2 | 15% | 0 | -10% | u | -1%
O=C(c1cccc(Cl)c1)C1CCCN(Cc2cccc3cnccc23)C1 (stereo not given) | -4 | 7.1µM* | -7 | 13% | -28% | 0%
O=C(N/N=C/c1c(O)n(C2CCCCC2)c(=S)[nH]c1=O)c1ccccc1O | x | 4µM* | -11 | -2% | 3.2µM* | x
CC(C)Oc1cc(-n2c(=S)[nH]c3ccccc3c2=O)c(Cl)cc1Cl | -1 | 2.8µM* | -3 | 7% | 5µM* | 0%
ClC1=C(Cl)C(Cl)(Cl)C(Cl)=C1Cl | x | 18µM* | x | x | u | 8%[21.7 µM]
Cc1ccccc1O | -1 | 22% | 15 | x | 0% | 9%[21.7 µM]
O=C(Nc1ccc(Cl)cc1)C1CCN(C(=O)c2cccs2)CC1 | 0 | u | 1 | 2% | 2% | x
Oc1cc[c]([Hg][Cl])cc1 | x | 2.5µM* | x | x | 2.8µM* | x
CC(C)CNP(=S)(c1ccccc1)C(C)(C)C (stereo not given) | 23 | 7.9µM* | 9 | -9% | u | 14%
Nc1ccccc1-c1ccccc1 | x | 32% | x | x | 5% | 5%[21.7 µM]
S=c1[nH]nc(Cn2c(-c3ccccn3)nc3ccccc32)n1-c1ccc2c(c1)OCCO2 | 0 | u | 2 | 2% | u | -15%
